# Test results taken from PubChem BioAssay (Tox21).
# Inconclusive results are not listed. A number with no mark means an inactive call. The call rests on the fitted dose curve; in most records, active means well fitted activation curve with a large enough effect in the repeat runs; inconclusive means weak or mixed curves; inactive means flat fitted curve, though single readings scatter.
# Assay: Caspase-3/7 induction in HepG2 cells by small molecules, qHTS assay (AID 1346978); further: nearly all actives have a fitted effect of over 15% in size
# Conditions: HepG2 caspase-3/7 activation, Caspase-Glo luminescence, 17 h; series mostly up to 92.4 µM; caspase activation: at the top concentration
# Summary of the method: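 Caspase-3/7 induction was measured by Caspase-Glo 3/7 luminescence (30 min, room temperature) after a 17 hr compound exposure of wild-type HepG2 cells seeded at 2,000 per well and pre-incubated 5 hr.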
# On the % scale 0 is the no-effect control and ±100 the full control effect.
row,Structure (SMILES),caspase activation
1,CN1CCN(c2c(F)cc3c(=O)c(C(=O)O)cn4c3c2SCC4)CC1,-1.05% [at 42.5 µM]
2,CC(Oc1c(Cl)cccc1Cl)C1=NCCN1 (stereo not drawn),-1.58% [at 42.5 µM]
3,CCN[C@H]1CN(CCCOC)S(=O)(=O)c2sc(S(N)(=O)=O)cc21,1.8% [at 42.5 µM]
4,C[C@@H]1CN(c2c(F)c(N)c3c(=O)c(C(=O)O)cn(C4CC4)c3c2F)C[C@H](C)N1,0.598% [at 19 µM]
5,CCc1cc(Cl)c(OC)c(C(=O)NC[C@@H]2CCCN2CC)c1O,-0.782% [at 42.5 µM]
6,CCCCNCCCC,-0.596%
7,NC1=NCC2c3ccccc3Cc3ccccc3N12 (stereo not drawn),0.1% [at 42.5 µM]
8,CCCNC(C)C(=O)Nc1c(C)csc1C(=O)OC (stereo not drawn),0.911% [at 42.5 µM]
9,O=C(O)[C@@H](O)[C@H](O)[C@H](O)[C@@H](O)C(=O)O,0.512% [at 42.5 µM]
10,CO[C@@]1(NC(=O)CSCC#N)C(=O)N2C(C(=O)O)=C(CSc3nnnn3C)CS[C@@H]21,-1.42% [at 42.5 µM]
11,CCCCCCCCCCCCCCCCOP(=O)([O-])OCC[N+](C)(C)C,0.0558% [at 42.5 µM]
12,CN(C)Cc1ccccc1,0.33%
13,NCCC(O)(P(=O)(O)O)P(=O)(O)O,-0.843% [at 42.5 µM]
14,CCCC(CCC)(C(=O)OCC)C(=O)OCC,2.91% [at 42.5 µM]
15,C[C@@H]1CN(c2c(F)c(F)c3c(=O)c(C(=O)O)cn(C4CC4)c3c2F)C[C@H](C)N1,-1.23% [at 19 µM]
16,C[C@@H](N)C(=O)O,0.0511% [at 42.5 µM]
17,O=C1CCCc2ccccc21,-0.146%
18,CC1(C)O[C@@H]2C[C@H]3[C@@H]4CCC5=CC(=O)CC[C@]5(C)[C@@]4(F)[C@@H](O)C[C@]3(C)[C@]2(C(=O)CCl)O1,0.47% [at 42.5 µM]
19,CC(C)C(=O)OC/C=C/c1ccccc1,-0.537%

row,Structure (SMILES),caspase activation
1,O=C(O[C@@H](C(=O)O)[C@@H](OC(=O)c1ccccc1)C(=O)O)c1ccccc1,-0.16%
2,CCOC(=O)c1cc(=O)c2c(OCC(COc3cccc4oc(C(=O)OCC)cc(=O)c34)OC(=O)[C@@H](N)CCCCN)cccc2o1,-0.169% [at 42.5 µM]
3,C=CCCCCCCCCO,2.7%
4,CN1C(=O)CC(c2ccccc2)C1=O (stereo not drawn),-0.0659% [at 42.5 µM]
5,CCCc1c2oc(C(=O)O)cc(=O)c2cc2c(=O)cc(C(=O)O)n(CC)c12,-1.18% [at 42.5 µM]
6,CN1CCN(N)CC1,0.219% [at 42.5 µM]
7,CCc1nnc(NS(=O)(=O)c2ccc(N)cc2)s1,0.425% [at 42.5 µM]
8,CCCCC(=O)O[C@]1(C(=O)CO)[C@H](C)C[C@H]2[C@@H]3CCC4=CC(=O)C=C[C@]4(C)[C@@]3(F)[C@@H](O)C[C@@]21C,-1.83% [at 42.5 µM]
9,CCOc1ccc2nc(N)sc2c1,-11.9%
10,CCCCCCn1c(=O)c2c(ncn2C)n(C)c1=O,0.641% [at 42.5 µM]
11,OCCN(CCO)CCN(CCO)CCO,1.29%
12,Cc1ccc([N+](=O)[O-])cc1Cl,0.0097%
13,Cc1ccc(C)c(N)c1,-2.45%
14,CN1[C@@H]2CC[C@H]1CC(OC(=O)c1c[nH]c3ccccc13)C2 (stereo partly drawn),1.98% [at 42.5 µM]
15,NC(=O)Cc1cccc(C(=O)c2ccccc2)c1N,-0.505% [at 42.5 µM]
16,CCC/C=C/CO,0.634%
17,O=C(O)c1cccc(Cl)c1Cl,1.29%
18,CCCCc1ccc2nc(NC(=O)OC)[nH]c2c1,-8.43% [at 42.5 µM]
19,CCN(CC)CCNC(=O)COc1ccc(Cl)cc1,-1.2% [at 42.5 µM]
